Source: PubChem (National Center for Advancing Translational Sciences (NCATS))
HT1080NT lethal: kills 2HG-producing HT-1080-NT fibrosarcoma cells | HT-1080-NT fibrosarcoma viability, CellTiter-Glo ATP luminescence, 48 h | Potency, µM (highest dose often 46.1 µM), for inactives: at the highest dose activity, negative = less viability, actives largely listed as cytotoxic | 360,000 compounds, 1.6% hits;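 note: NT is the 2HG producing partner of a matched IDH1 knockdown line; potency is the fitted concentration of half-maximal effect; 0% = DMSO-treated cells and -100% = media-only wells without cells; nearly all actives have a fitted effect of over 55% in size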
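750 cells/well, RPMI + 5% FBS; 2 h settle, compound pin-transfer, 48 h at 37 degrees C. CellTiter-Glo 10 min RT, luminescence. Normalized to DMSO and media-only wells.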
TDP1 cell CPT: growth inhibition of DT40 Tdp1-/-;hTDP1 cells with camptothecin (screen for TDP1 inhibitors); AID 686979; chicken DT40 Tdp1-/-;hTDP1 cells + 20 nM CPT, ATP luminescence, 48 h; Potency, µM (highest dose often 46.2 µM), for the others: at the top dose activity change, negative = growth inhibition, usual class: inhibitors; 420,000 compounds, 12% hits; note: potency is the fitted concentration of half-maximal effect; nearly all actives have a fitted effect of over 55% in size
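Chicken DT40 Tdp1-/- cells stably complemented with human TDP1 were seeded at 400 cells/well in medium containing 20 nM camptothecin, exposed to pin-transferred compounds, and grown at 37 °C for at least 48 hr. Viability was read as ATP luminescence.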
HT1080 IDH1KD tx: HT-1080 IDH1 knockdown cell toxicity (counter line); HT-1080 IDH1 knockdown viability, ATP luminescence, 48 h; Potency, µM (top dose mostly 46.1 µM), for the others: top-dose activity, negative = toxicity, most hits filed as cytotoxic; 360,000 compounds, 2% hits; AID 686971;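 note: potency is the fitted concentration of half-maximal effect; 0% = DMSO wells and -100% = cell-free medium wells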
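In this qHTS, HT-1080 cells depleted of IDH1 are exposed for 48 h at 37 °C to compound titrations. Toxicity is scored from CellTiter-Glo luminescence, with DMSO as full viability and medium alone as none.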
IL1B secr inh: blocks inflammasome-driven IL-1 beta release | 360,000 compounds, 4.7% hits | activity change, % at 57.5 µM | AID 743279 | THP-1 LPS/ATP IL-1B secretion, AlphaLISA, 16 h; active compounds read low; in the data active = activity change below about -50%; inconclusive = mostly about -30% to -49%
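THP-1 cells pretreated 1 hr with compounds (up to 57.5 uM final), then stimulated with LPS (250 ng/mL final) plus ATP (1.25 mM final); secreted IL-1B measured by AlphaLISA after 16 hr, decreased signal indicating inhibition.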
DT40 TDP1 no CPT: qHTS for Inhibitors of human tyrosyl-DNA phosphodiesterase 1 (TDP1): qHTS in cells in absence of CPT | DT40 Tdp1-/- hTDP1 cells, no CPT, ATP luminescence, 48 h | Potency, µM (top dose mostly 46.2 µM), for the others: top-dose activity change, negative = growth inhibition, usual class: inhibitors | 420,000 compounds, 15% hits | AID 686978, 2013; note: potency is the fitted concentration of half-maximal effect; nearly all actives have a fitted effect of over 55% in size
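Stably hTDP1-transfected Tdp1-null chicken DT40 cells were treated with library compounds minus camptothecin and grown for at least 48 hr at 37 °C, after which cellular ATP was quantified by luminescence.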
12-LOX inh: inhibitors of human 12S-lipoxygenase ALOX12; P18054; 580,000 compounds, 1.1% hits; purified 12hLO, xylenol orange hydroperoxide absorbance; Potency, µM (highest dose often 108 µM), inactives show at the top dose activity change, negative = inhibition, most hits filed as inhibitors; note: potency is the fitted concentration of half-maximal effect
Target sequence (P18054 whole entry, looked up): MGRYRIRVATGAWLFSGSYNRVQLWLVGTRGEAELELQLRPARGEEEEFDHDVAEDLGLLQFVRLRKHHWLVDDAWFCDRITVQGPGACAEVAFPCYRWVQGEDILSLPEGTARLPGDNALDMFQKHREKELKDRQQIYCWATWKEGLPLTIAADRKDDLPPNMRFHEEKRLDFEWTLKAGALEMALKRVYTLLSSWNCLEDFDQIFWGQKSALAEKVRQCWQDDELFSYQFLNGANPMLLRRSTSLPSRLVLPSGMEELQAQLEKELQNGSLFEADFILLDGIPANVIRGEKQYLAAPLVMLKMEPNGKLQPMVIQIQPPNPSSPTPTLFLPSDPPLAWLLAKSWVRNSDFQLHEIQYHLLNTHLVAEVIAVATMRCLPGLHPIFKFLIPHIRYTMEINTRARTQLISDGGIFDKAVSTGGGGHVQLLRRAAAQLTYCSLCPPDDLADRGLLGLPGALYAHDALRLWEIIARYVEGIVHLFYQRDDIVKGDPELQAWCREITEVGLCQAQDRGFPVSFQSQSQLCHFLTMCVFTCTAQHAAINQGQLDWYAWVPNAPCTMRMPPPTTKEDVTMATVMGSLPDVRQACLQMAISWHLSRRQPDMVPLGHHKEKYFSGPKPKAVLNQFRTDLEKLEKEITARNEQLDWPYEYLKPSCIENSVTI
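Hydroperoxide product was detected by ferrous iron/xylenol orange as the 573 to 405 nm absorbance ratio. Arachidonic acid at 40 uM (final) was turned over for 30 min at room temperature by 150 nM human 12hLO, pH 7.0 Hepes buffer, after 15 min compound preincubation.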
Active calls of the source: *; [ ] = remark or other dose. This excerpt belongs to a sample that is enriched for hits. Unless noted, calls come from the whole dose curve; as a rule, active = well fitted curve in the direction sought with a large enough effect; inconclusive = small, poorly fitted or top-dose-only effect, or another doubt; inactive = no such curve, though single readings can be large; an effect the other way counts as inactive or inconclusive. Unless noted, % is set by controls: 0 for no effect and ±100 for the full control effect.

Results for NCCC(=O)N1CCC(n2nccc2NC(=O)Nc2ccccc2Cl)CC1 ?
12-LOX inh: 2.8%

What do the screens show for `CC(=O)N(c1cccc(Cl)c1)C1C=CS(=O)(=O)C1` (stereo not drawn)?
12-LOX inh: 11.2%

How did CCN(CC)c1nc(-c2ccccc2)nc2ccccc12 do in these assays?
HT1080NT lethal: -7.9%; TDP1 cell CPT: 14.6µM*; HT1080 IDH1KD tx: -27.6%; IL1B secr inh: inconclusive; DT40 TDP1 no CPT: inconclusive; 12-LOX inh: 0.0%

How did CCOC(=O)c1cc(-c2ccc3c(c2)OCCO3)nc2c1c(C)nn2CCC#N do in these assays?
HT1080NT lethal: -8.6%; TDP1 cell CPT: inconclusive; HT1080 IDH1KD tx: -3.3%; IL1B secr inh: 0.0; DT40 TDP1 no CPT: 11.6µM*; 12-LOX inh: -4.9%

How did CC(Sc1ncnc2c1cnn2-c1ccccc1)C(=O)NCC1CCCO1 (stereo not drawn) do in these assays?
HT1080NT lethal: 2.9%; TDP1 cell CPT: -22.0%; HT1080 IDH1KD tx: -14.4%; IL1B secr inh: 10.6; DT40 TDP1 no CPT: -6.5%; 12-LOX inh: 15.2%

Results for COCCNC(=O)/C(=C/c1ccccc1Cl)c1ccccc1 ?
HT1080NT lethal: -1.4%; TDP1 cell CPT: 29.1µM*; HT1080 IDH1KD tx: -4.3%; IL1B secr inh: inconclusive; DT40 TDP1 no CPT: inconclusive; 12-LOX inh: -16.2%

How did COc1ccc(NC(=O)Cn2c(=O)n(Cc3ccccc3)c(=O)c3sc4ccccc4c32)cc1 do in these assays?
TDP1 cell CPT: -22.2%; DT40 TDP1 no CPT: 13µM*; 12-LOX inh: -8.7%

Results for Cc1c(Cc2ccccc2)c(=O)oc2c(CN(C)C)c(O)c(Cl)cc12 ?
HT1080NT lethal: -2.2%; TDP1 cell CPT: inconclusive; HT1080 IDH1KD tx: -25.9%; IL1B secr inh: 18.1; DT40 TDP1 no CPT: 16.4µM*; 12-LOX inh: -8.4%

What do the screens show for `O=C1NC(=O)c2cc(Nc3ccccc3)c(Nc3ccccc3)cc21`?
HT1080NT lethal: -3.9%; TDP1 cell CPT: inconclusive; HT1080 IDH1KD tx: -19.3%; DT40 TDP1 no CPT: 12.6µM*

What do the screens show for `COc1cc2c(cc1[N+](=O)[O-])-c1ccc([N+](=O)[O-])cc1C2=NO`?
HT1080NT lethal: -13.8%; TDP1 cell CPT: 25.9µM*; HT1080 IDH1KD tx: -16.7%; IL1B secr inh: inconclusive; DT40 TDP1 no CPT: 14.6µM*; 12-LOX inh: -10.9%

How did NC(=O)c1ccccc1NC(=O)c1ccc(-c2ccc(Br)cc2)o1 do in these assays?
TDP1 cell CPT: -24.5%; DT40 TDP1 no CPT: inconclusive; 12-LOX inh: 3.3%

How did Cc1ccc(/C=C2\SC(=S)N(C(Cc3ccccc3)C(=O)O)C2=O)cc1 (stereo not drawn) do in these assays?
HT1080NT lethal: 6.3%; TDP1 cell CPT: 0.0%; HT1080 IDH1KD tx: -0.7%; IL1B secr inh: 21.8; DT40 TDP1 no CPT: -5.4%; 12-LOX inh: 35.5µM*

How did O=C1CCCCC(Cc2cccnc2)(C(=O)NCCc2c[nH]c3ccccc23)N1 (stereo not drawn) do in these assays?
12-LOX inh: 22.1%

Results for Cc1cc(O)cc(C)c1NS(=O)(=O)c1ccc2ccccc2c1 ?
HT1080NT lethal: -1.9%; TDP1 cell CPT: inconclusive; HT1080 IDH1KD tx: -8.3%; IL1B secr inh: 0.7; DT40 TDP1 no CPT: 25.9µM*; 12-LOX inh: inconclusive

Results for CCCNC(=O)N1CCCC2(CCC(=O)N(CCc3cnc[nH]3)C2)C1 (stereo not drawn) ?
12-LOX inh: -7.8%

What do the screens show for `O=C1CCN(S(=O)(=O)c2ccccc2)CCCN(C(=O)c2ccccn2)CCN1`?
12-LOX inh: 41.4%

How did COc1cccc(C(CCc2cc(OC)c(OC)c(OC)c2)NC(C)=O)c1 (stereo not drawn) do in these assays?
HT1080NT lethal: 1.4%; TDP1 cell CPT: 9.7%; HT1080 IDH1KD tx: 8.2%; IL1B secr inh: 22.5; DT40 TDP1 no CPT: -9.2%; 12-LOX inh: 3.3%

How did COc1ccc(-n2c(CCc3ccccc3)nnc2SCC(=O)c2ccc(Cl)cc2)cc1 do in these assays?
HT1080NT lethal: 7.6%; TDP1 cell CPT: inconclusive; HT1080 IDH1KD tx: -6.7%; IL1B secr inh: inconclusive; DT40 TDP1 no CPT: inconclusive; 12-LOX inh: -15.6%

How did COc1ccc(CCNC(=O)c2ccc3c(c2)N=C(C)c2ccccc2S3)cc1OC do in these assays?
TDP1 cell CPT: inconclusive; DT40 TDP1 no CPT: inconclusive; 12-LOX inh: -31.4%

What do the screens show for `CCCCC(O)(c1ccccc1)C(CN1CCOCC1)c1ccccc1` (stereo not drawn)?
HT1080NT lethal: -5.9%; TDP1 cell CPT: 23.1µM*; HT1080 IDH1KD tx: -7.4%; IL1B secr inh: -5.1; DT40 TDP1 no CPT: inconclusive; 12-LOX inh: inconclusive

How did O=C(Cn1c(=O)n(Cc2ccccc2)c(=O)c2sc3ccccc3c21)Nc1ccccc1 do in these assays?
TDP1 cell CPT: inconclusive; DT40 TDP1 no CPT: inconclusive; 12-LOX inh: -2.6%

What do the screens show for `Cc1ccc(C(=O)CSc2ncc(C(F)(F)F)cc2Cl)cc1`?
12-LOX inh: 10.4%

What do the screens show for `O=C(NCc1ccccc1)C(c1ccco1)N1CCN(c2ccccc2F)CC1` (stereo not drawn)?
HT1080NT lethal: 15.1%; TDP1 cell CPT: inconclusive; HT1080 IDH1KD tx: 10.3%; IL1B secr inh: -58.6*; DT40 TDP1 no CPT: inconclusive; 12-LOX inh: 1.5%

Results for COc1ccc(CN2CCOc3nc(-c4cccc(N(C)C)c4)ncc3C2=O)cc1 ?
12-LOX inh: 3.2%[176 µM]

How did COc1ccc2c(CNCc3ccc(C)o3)c(C(=O)O)n(Cc3ccccc3)c2c1 do in these assays?
TDP1 cell CPT: -27.0%; DT40 TDP1 no CPT: inconclusive; 12-LOX inh: -4.2%

Results for OC(c1ccc(OCc2ccccc2)cc1)c1nnc(-c2ccccc2)o1 (stereo not drawn) ?
HT1080NT lethal: -28.2%; TDP1 cell CPT: 20.6µM*; HT1080 IDH1KD tx: -26.8%; IL1B secr inh: -8.5; DT40 TDP1 no CPT: 16.4µM*; 12-LOX inh: 0.0%

What do the screens show for `COC(=O)c1cc(-c2cc(OC)ccc2OC)nc2c1c(=O)n(C)c(=O)n2Cc1ccccc1`?
HT1080NT lethal: 11.2%; TDP1 cell CPT: 16.4µM*; HT1080 IDH1KD tx: 8.8%; IL1B secr inh: 12.8; DT40 TDP1 no CPT: 18.4µM*; 12-LOX inh: inconclusive

Results for O=C(c1c(Cl)nc2sccn12)N1CCN(c2cccc(Cl)c2)CC1 ?
HT1080NT lethal: inconclusive; TDP1 cell CPT: 2.31µM*; HT1080 IDH1KD tx: 3.26µM*; IL1B secr inh: 4.0; DT40 TDP1 no CPT: 2.31µM*; 12-LOX inh: -83.1%
